This note sets out measurements from PubChem BioAssay AID1626 (SRMLSC, 2009).

The term inhibition denotes the relative decrease from the control value, in per cent.

Out of some 220,000 compounds screened, about 2,000 (0.91%) were called active. Not shown: some 2% with an inconclusive outcome. Not all results are given here. Potency and affinity values are given separately. A number with no mark means an inactive call. No stated cut-off is given here; in the data, inconclusive means inhibition above about 80% without an active follow-up result; inactive means below that; test concentration not stated here.

The experiment in a line: M. tuberculosis H37Rv growth inhibitors, H37Rv strain (AID 1626).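 Further: bacteria incubated seven days before Alamar blue readout; 0% = bacteria only wells and 100% = bacteria with antibiotic wells.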 The note with it: stronger effect = higher value, concentration not given here.
Regarding `COCCCNC(=O)c1ccc(N2CCOCC2)c(NS(=O)(=O)c2ccc(OC)cc2)c1`, the inhibition is -10.8%. With `Cc1ccc(SC[C@H](c2ccccc2)N2CCN(CCc3ccccc3)CCC2=O)cc1`, the inhibition is 0.98%. To `COC(=O)C(C(=O)OC)c1ccc(N)cc1` belongs 79.1%. Turning to `N/C(=N/OC(=O)c1ccccc1Cl)c1nonc1N`, the inhibition is -5.25%.

Consider `N=C(N)CCCOc1ccccc1-c1ccccc1`, for which the inhibition is 4.47%. In the case of `O=C(CN1C(=O)c2ccccc2C1=O)Nc1ccc(N2CCOCC2)cc1`, the inhibition was 1.44%. For `O=C(NCCN1CCOCC1)c1ccc2c(c1)N(Cc1cccc(F)c1)C(=O)c1ccccc1S2`, the inhibition was 2.5%. On to `Cc1cc(Nc2c(C)n(C)n(-c3ccccc3)c2=O)n2c(nc3cc(F)c(F)cc32)c1C#N`, for which the inhibition is -5.9%. Regarding `Cc1cc(Cl)n2c(nc3ccccc32)c1C#N`, the inhibition is -11.2%.

`COC(=O)c1[nH]c2ccc(Br)cc2c1NC(=O)C(C)N1CCN(C2CCCCC2)CC1` (configuration not stated): the inhibition is -3.42%. To `CN(C(=O)COC(=O)c1c2c(nc3ccccc13)/C(=C/c1cccc([N+](=O)[O-])c1)CCC2)C1CCS(=O)(=O)C1` (configuration not stated) belongs 78.5%; to `CC1CCc2nc3ccccc3c(C(=O)OCC(=O)NC3CCS(=O)(=O)C3)c2C1` (configuration not stated), -5%; to `Cc1nn(C)c(C(=O)Nc2ccn(Cc3ccccc3F)n2)c1[N+](=O)[O-]`, -2.14%. For `O=[N+]([O-])c1ccc(NCCCO)c(S(=O)(=O)N2CCOCC2)c1`, the inhibition was -3.72%. In the case of `COc1ccc2c(c1)sc(=N)n2CC(=O)Nc1cc(C)cc(C)c1`, the inhibition was 3.49%. Regarding `COc1ccc2c(c1)c1ccccc1n2C`, the inhibition was -6.03%. On to `O=C(O)COc1ccccc1Cc1ccccc1`, for which the inhibition is -9.69%. The value for `O=C(COc1ccc(F)cc1)N1c2ccccc2CCc2ccccc21` was 6.06%. The value for `O=C(CCC1CCCN(c2ncccn2)C1)N1CCN(c2ccccn2)CC1` (configuration not stated) was 0.77%; that for `N#C/C(=C\c1ccco1)c1nc2ccccc2s1` was 4.85%. `N#C/C(=C/c1ccncc1)c1nc2ccccc2s1`: the inhibition is 4.82%. For the compound `Cc1ccc(OCC(=O)n2nc(C)cc2C)c(C)c1`, the inhibition was 10%.

Consider `COc1ccc(N2C(=O)CC(N3CCC(c4nc5ccccc5[nH]4)CC3)C2=O)cc1` (configuration not stated), for which the inhibition is -1.11%.

For `O=C(CN1C(=O)NC2(CCCCCCC2)C1=O)N1CCc2ccccc2C1`, the inhibition was -9.98%. With `COc1ccc2nc(NC(=O)CSc3nnnn3C3CCCCC3)sc2c1`, the inhibition is 0.53%.

As for `CCn1nnnc1SCC(=O)Nc1nc2ccc(OC)cc2s1`, the inhibition is 1.9%. Consider `CSc1nsc(SCC(=O)Nc2nc3ccc(C)cc3s2)n1`, for which the inhibition was 10.3%. In the case of `O=C(CSc1nc2ccccc2s1)Nc1ccc2c(c1)OCO2`, the inhibition was 76.4%. Turning to `CSc1nsc(SCC(=O)Nc2nc3ccccc3s2)n1`, the inhibition is 52.1%. The value for `CCOc1ccc2nc(SCC(=O)NC(=O)C(C)C)sc2c1` was 3.81%; that for `CSc1nsc(SCC(=O)Nc2ccc3c(c2)OCCO3)n1` was -14.4%; that for `CSc1nsc(SCC(=O)Nc2cccc(C(C)=O)c2)n1` was -15.7%.
